High-throughput results as filed in PubChem.
4MU fluor: compound fluoresces in the 4-MU spectral region; max dye-equivalent concentration, M; AID 589; compound autofluorescence, 340/450 nm, 4-MU equivalents; stronger effect = higher value; 59,000 compounds, 11% hits; in the data active = max dye-equivalent concentration above about 10 nM; inconclusive = mostly about 1.1 nM to 9.6 nM
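Intrinsic fluorescence at 340/450 nm (ex/em) was read after 15 min at room temperature in pH 8.0, 100 mM Tris. Each compound concentration expressed as 4-MU-equivalent concentration from a six-point 4-MU standard series on each plate.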
A350 fluor: compound fluoresces in the Alexa 350 spectral region | Compound autofluorescence, 340/450 nm, Alexa 350 dye-equivalents; stronger effect = higher value | max dye-equivalent concentration, M | 59,000 compounds, 11% hits; in the data active = max dye-equivalent concentration above about 10 nM; inconclusive = mostly about 1.1 nM to 9.6 nM
HSD17B inhib: inhibitors of human HSD17B10 dehydrogenase; 75,000 compounds, 7.6% hits; Potency, µM (series often up to 57.1 µM), without a hit: at the top dose activity change, negative = inhibition, usual class: inhibitors; Q99714; recombinant HSD17B10, NADH fluorescence kinetic;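 also: the protocol describes HADH2 (HSD17B10) and not the HSD17B4 of the title; potency is read from the fitted curve at half-maximal effect; % is scaled to controls: 0 for no effect and ±100 for the full control effect; nearly all actives have a fitted effect of over 70% in size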
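Activity followed as NADH fluorescence increase (ex 360, em 450 nm) every 30 seconds for 4 min, using final 90 uM beta-hydroxybutyryl CoA and 1 mM NAD+. Recombinant His-tagged enzyme, 20 nM, pH 9.0 Tris buffer, 15 min compound preincubation.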
HADH2 inhib: HADH2 (human) dehydrogenase inhibition; Q99714; recombinant HADH2, NADH fluorescence, beta-hydroxybutyryl-CoA; Potency, µM (top dose mostly 57.1 µM), inactives show top-dose activity change, negative = inhibition, hits mostly inhibitors; 73,000 compounds, 3.4% hits; AID 886; also: potency is read from the fitted curve at half-maximal effect; % is scaled to controls: 0 for no effect and ±100 for the full control effect; nearly all actives have a fitted effect of over 60% in size
Target sequence (Q99714 whole entry, looked up, one chain of several): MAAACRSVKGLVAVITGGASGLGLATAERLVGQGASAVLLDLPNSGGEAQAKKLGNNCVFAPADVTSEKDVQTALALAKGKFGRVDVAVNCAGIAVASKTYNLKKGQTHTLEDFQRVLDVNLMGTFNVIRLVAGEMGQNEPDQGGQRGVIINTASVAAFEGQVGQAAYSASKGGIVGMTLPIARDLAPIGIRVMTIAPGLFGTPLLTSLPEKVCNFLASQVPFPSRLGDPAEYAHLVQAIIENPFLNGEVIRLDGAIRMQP
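Activity measured as NADH fluorescence gain (360/450 nm), taken as the change between first and last reads of a 4-min kinetic run. Conditions: pH 9.0 Tris buffer, 20 nM E. coli-expressed His-tagged enzyme, 1 mM NAD+, 90 uM beta-hydroxybutyryl-CoA; 15-min compound preincubation.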
AID923: qHTS Assay for Allosteric/Competitive Inhibitors of Caspase-1: Spectroscopic Profiling in AFC Spectral Region | Potency, µM (titrated, usually from 57.5 µM), without a hit: top-dose fluorescence increase, usual class: activators | AID 923, 2007 | 75,000 compounds, 1.1% hits | compound fluorescence, AFC spectral region (405/520 nm); also: potency is read from the fitted curve at half-maximal effect; 0% is about no effect
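Baseline compound fluorescence (AFC region, 405 nm ex/520 nm em) taken from the intercept of kinetic reads with 50 nM caspase-1 and 5 uM Ac-WEHD-AFC; normalized to an on-plate AFC standard curve; compounds titrated up to 57 uM.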
Active calls of the source: *; i = inactive; ? = inconclusive; . = no result shown; [ ] = dose if it differs, or a comment. Most compounds without a hit are left out; they make up all but 13% or so of the library. Unless noted, calls follow the shape of the dose curve; as a rule, active = well fitted curve in the direction sought with a large enough effect; inconclusive = small, poorly fitted or top-dose-only effect, or another doubt; inactive = no such curve, though single readings can be large; an effect the other way counts as inactive or inconclusive.

SMILES	4MU fluor	A350 fluor	HSD17B inhib	HADH2 inhib	AID923
N#Cc1cc2ccccc2nc1SCc1ccccn1	?	?	0%	-29%	4%
N=c1c2c3c(sc2ncn1CCN1CCOCC1)CCCCC3	i	i	2%	6%	1%
FC(F)(F)C12CC(c3ccccc3)=NCCN1CCN2 (configuration not stated)	9.1e-08M*	1.1e-07M*	-24%	8%	5%
CCN(CC)CCCNc1oc(-c2cccc(Cl)c2)nc1C#N	6.3e-08M*	7.5e-08M*	32µM*	25µM*	1%
C[C@]12C=CC(=O)C=C1CCC1C2C(O)C[C@]2(C)C1CC[C@]2(O)C(=O)CO (some centres not stated)	.	.	?	.	-2%
COCc1nnc(NC(=O)C(C)C)s1	3.2e-08M*	2.9e-08M*	5%	-3%	2%
CCSc1nnc(NC(=O)CCc2ccccc2)s1	.	.	0%	-5%	-1%
c1ccc(-n2ncc3c(NCc4cccnc4)ncnc32)cc1	.	.	25µM*	?	1%
CCCc1cc(=O)n2[nH]c(C)cc2n1	i	i	25µM*	14%	1%
CCC(C)(C)n1nnnc1C(c1cc2ccc(OC)cc2[nH]c1=O)N1CCN(C2CCCCC2)CC1 (configuration not stated)	?	?	-4%	7%	5%
N#Cc1c(N)nc(SCC(=O)NCc2ccc3c(c2)OCO3)c(C#N)c1-c1cccs1	1.1e-07M*	1.7e-07M*	.	.	.
C=CCn1c(CCC(=O)O)ccc1-c1ccccc1	1.8e-08M*	2e-08M*	32µM*	?	-1%
N#Cc1ccc(CN2CCC3(CC2)CCN(S(=O)(=O)c2ccccc2)CC3)cc1	i	i	1%	17%	4%
NC(=O)c1sc2nccc(Nc3ccccc3)c2c1N	1.4e-08M*	1.5e-08M*	25µM*	?	6%
CC(C)C[C@H](NC(=O)[C@@H](NC(=O)N[C@@H](Cc1ccccc1)C(=O)O)[C@H]1CCN=C(N)N1)C(=O)N[C@H](C=O)Cc1ccccc1	i	i	.	-17%	.
Cc1nc(/N=C(\N)Nc2ccccc2)nc2ccccc12	1.8e-07M*	2e-07M*	.	.	.
COc1ccc2c(c1)CCc1c(C(=O)NCCc3ccc(OC)c(OC)c3)noc1-2	i	i	8%	113%	0%
O=c1c2c(nc3n1CCCCC3)-c1ccccc1CC21CCCC1	i	i	0%	4%	1%
CN(C)Cc1nc2c(c(=O)[nH]1)C1(CCCCC1)Cc1ccccc1-2	i	i	1%	-17%	6%
CN(C)CCNc1oc(COc2ccc(-c3ccccc3)cc2)nc1C#N	i	?	-4%	-1%	-1%
COc1ccccc1N(C(=O)NCc1ccccc1)C1=NCC(C)S1 (configuration not stated)	.	.	-9%	-14%	1%
Clc1ccccc1-c1cc(NCc2ccccc2)ncn1	i	i	-25%	-2%	1%
C[C@@]12C(=O)OC(=O)[C@@]1(C)[C@H]1CC[C@@H]2O1	i	i	3%	-2%	-4%
Nc1c(C(=O)NCc2cccnc2)sc(=S)n1-c1ccccc1	.	.	?	16µM*	-1%
CCC/C=C(\CCC)C(NS(=O)(=O)c1ccc(-c2ccccc2)cc1)c1ccc(C(=O)OC)cc1 (configuration not stated)	.	.	-12%	6%	2%
COC(=O)c1ccc(C(=O)OC)c(NC(=O)c2cc3ccccc3o2)c1	6e-08M*	6.1e-08M*	.	.	.
COc1cc(NC(=O)c2cc3ccccc3o2)c(OC)cc1Cl	.	.	32µM*	-6%	11%
CC(C)(C)OC(=O)N[C@@H](Cc1ccccc1)c1nnc(S(=O)(=O)Cc2ccccc2)o1	i	i	-13%	1.3µM*	-1%
